UBC13 polyUb – human UBC13 polyubiquitination inhibition; inhibition, % at 20 µM; UBC13 polyubiquitin chain formation, TR-FRET; 330,000 compounds, 0.47% hits; P61088; AID 485273; in the data active = inhibition above about 45%, passing the limit was not always enough; inconclusive = no clear call, values can overlap the other calls
PREPL inhibitor – inhibits the human prolyl oligopeptidase-like enzyme; AID 2751; Q4J6C6; 320,000 compounds, 0.68% hits; inhibition, % at 5.96 µM; recombinant PREPL, fluorescence polarization activity-based probe; in the data active = inhibition above about 43%;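 note: 0% = enzyme with DMSO and 100% = wells lacking enzyme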
MEKK2mut PB1 HTS – signal of MEK5 binding to mutant human MEKK2 PB1 domain | bead flow cytometry, Alexa488-MEK5 binding to MEKK2 mutant | percent response, % at 10 µM | 290,000 compounds, 0.35% hits | AID 1530; in the data active = percent response above about 24%, passing the limit was not always enough
MEKK2wt PB1 HTS – raises or lowers MEK5 binding to wildtype human MEKK2 PB1 domain | 290,000 compounds, 1.1% hits | bead flow cytometry, Alexa488-MEK5 binding to MEKK2 WT; actives lie on both sides | Q9Y2U5 | binding response (% of control), % at 10 µM; in the data active = binding response below about 67% or above about 130%; inconclusive = no clear call, values can overlap the other calls; inactive = in between
MEKK3 PB1 HTS – modulators (inhibitors or enhancers) of MEK5 binding to human MEKK3 PB1 domain; Q99759; bead-based flow cytometry, Alexa488-MEK5 binding to MEKK3; actives lie on both sides; 0 = blocked by unlabeled MEK5, 100 = vehicle; binding response (% of control), % at 10 µM; 290,000 compounds, 1.4% hits;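 active = binding response more than 3 SD above or below the average of its plate-row segment, actives on both sides; inconclusive = wells at one plate position flagged as instrument error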;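 note: Alexa488 bead fluorescence after subtracting the streptavidin-only scavenger bead signal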
ATG4B inh – blocks human ATG4B protease cleavage of LC3 substrate; Q9Y4P1; ATG4B cleavage of LC3-PLA2, NBD-HPC fluorescence, 1 h; inhibition, % at 8.33 µM; 340,000 compounds, 0.51% hits; in the data active = inhibition above about 40%
Target sequence (Q9Y4P1 whole entry, looked up): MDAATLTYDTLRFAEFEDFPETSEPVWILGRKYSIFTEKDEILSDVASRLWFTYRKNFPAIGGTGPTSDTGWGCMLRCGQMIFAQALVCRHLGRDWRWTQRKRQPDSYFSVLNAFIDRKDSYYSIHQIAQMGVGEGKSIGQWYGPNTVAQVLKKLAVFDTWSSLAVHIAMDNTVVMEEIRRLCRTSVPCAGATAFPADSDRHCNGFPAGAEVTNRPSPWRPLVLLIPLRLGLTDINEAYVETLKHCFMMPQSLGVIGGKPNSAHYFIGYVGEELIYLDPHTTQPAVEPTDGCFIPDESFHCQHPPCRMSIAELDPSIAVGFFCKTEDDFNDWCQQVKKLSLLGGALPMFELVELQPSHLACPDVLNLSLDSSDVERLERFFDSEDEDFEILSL
Casp3 counter – counter-screen for UBC13 inhibitors: human caspase-3 inhibition; shares compounds with UBC13 polyUb; Recombinant caspase-3, Caspase-Glo 3/7 luminescence, 60 min; inhibition, % at 20 µM; 1,400 compounds, 4% hits; AID 488856;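 active = mean inhibition across replicates above about 26%, limit read from the data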;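 note: plate controls were DMSO with caspase-3 for no effect and DMSO wells lacking enzyme for full effect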
Target sequence (P42574 whole entry, looked up): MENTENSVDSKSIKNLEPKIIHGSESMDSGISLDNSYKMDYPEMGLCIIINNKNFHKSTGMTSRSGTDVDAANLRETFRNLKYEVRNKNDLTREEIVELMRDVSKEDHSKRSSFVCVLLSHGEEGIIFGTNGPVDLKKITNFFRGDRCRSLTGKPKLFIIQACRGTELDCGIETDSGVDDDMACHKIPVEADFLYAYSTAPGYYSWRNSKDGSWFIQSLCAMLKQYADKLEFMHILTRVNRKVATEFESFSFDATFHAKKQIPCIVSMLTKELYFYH
UBC13 conf – confirmation of human UBC13 polyubiquitin inhibitors | inhibition, % at 10 µM | shares compounds with UBC13 polyUb | 1,400 compounds, 68% hits | UBC13 polyubiquitination, TR-FRET, biochemical | AID 488859; in the data active = inhibition above about 45%; inconclusive = no clear call, values can overlap the other calls
An asterisk follows results filed as active; ? = inconclusive; . = not tested or not shown. Rows were chosen to be rich in hits. Some 3.1% of all compounds tested hit in one or more screens of this group.

SMILES	UBC13 polyUb	PREPL inhibitor	MEKK2mut PB1 HTS	MEKK2wt PB1 HTS	MEKK3 PB1 HTS	ATG4B inh	Casp3 counter	UBC13 conf
CCOC(=O)C1=C(COC(=O)c2cc(Br)c(Br)s2)NC(=O)NC1C (stereo not given)	42.1	-80.1	.	.	.	12.6	.	.
FC(F)(F)c1cc(CCN2CCNC[C@H]2Cc2cccc3ccccc23)cc(C(F)(F)F)c1	96.1*	-32.1	.	.	.	2.8	2.0	98.2*
CC(=O)c1ccc(N2CCN(c3ncccn3)CC2)c([N+](=O)[O-])c1	-16.2	9.5	-10.0	89.0	96.0	-3.1	.	.
Cc1cc(C)nc(NC(N)=NCCc2c[nH]c3ccccc23)n1	23.2	33.2	8.0	117.0	103.0	2.5	.	.
NS(=O)(=O)c1ccc(CCNS(=O)(=O)c2cccc3nsnc23)cc1	-8.3	5.8	-6.0	98.0	102.0	-5.2	.	.
C#CC(C)(C)NC(=O)c1sccc1Oc1ccc(F)cc1[N+](=O)[O-]	-2.9	-8.9	-3.0	94.0	99.0	1.3	.	.
CCN1CCN(C(=O)CSc2cc(=O)n(CC)c3ccccc23)CC1	46.6*	-1.1	-2.0	100.0	100.0	-16.1	-2.2	?
CC1(C)Cc2c(sc(NC(=O)C(=O)NCCCN3CCOCC3)c2C(N)=O)CO1	83.3*	-3.1	6.0	107.0	105.0	1.6	0.4	105.5*
CN(Cc1ccccc1)C(=O)COC(=O)c1cc(-c2ccc(Cl)s2)nc2ccccc12	51.3*	-19.7	-6.0	79.0	95.0	-10.6	-1.6	?
CC(=O)c1ccc(N2CCN(CN3C(=O)CC4(CCCC4)C3=O)CC2)c(F)c1	-0.7	3.5	7.0	103.0	100.0	-7.0	.	.
O=C(NNC(=O)c1ccccn1)c1ccc(OC(F)F)cc1	96.0*	6.2	.	.	.	-1.6	59.1*	67.7*
COc1ccc(S(=O)(=O)N2CCN(c3ccc4nnc(-c5ccc(F)cc5)n4n3)CC2)cc1	45.5*	-15.4	-6.0	96.0	94.0	-11.8	2.6	30.1
O=C(Nc1ccc([N+](=O)[O-])cc1)Nc1ccc(OC(F)F)c(Cl)c1	.	17.4	5.0	117.0	100.0	-12.6	.	.
CCOc1ccc(N2C(N)=NC(N)=NC2(C)C)cc1	2.1	5.3	15.0	107.0	111.0	0.1	.	.
O=C1c2cc(CO)cc(O)c2C(=O)c2c(O[C@@H]3OC(CO)[C@@H](O)[C@@H](O)[C@@H]3O)cccc21 (stereo not given in full)	-109.9	-1.2	1.0	101.0	102.0	-30.9	.	.
CC(C)CNC(=O)C(=O)NCC1CCCN1S(=O)(=O)c1cccs1 (stereo not given)	-0.5	-7.7	.	.	.	1.0	.	.
CC(=O)c1ccc(S(=O)(=O)NCCC(=O)OCC(=O)N(Cc2ccccc2)C(C)(C)C)cc1	-7.2	13.3	.	.	.	-11.0	.	.
COc1ccc(Cl)cc1Nc1nc(NCCO)nc(N2CCCCC2)n1	62.3*	5.2	5.0	112.0	105.0	-20.9	5.9	32.0
CCN(CC)S(=O)(=O)c1ccc(C)c(NC(=S)NNC(=O)C2CC2)c1	0.1	13.2	-1.0	100.0	100.0	-9.2	.	.
COc1cccc2sc3ccc(C#CC4(O)CCCCC4)cc3c(=O)c12	53.0*	-21.2	-3.0	89.0	103.0	-18.7	90.7*	?
Cc1ccc(N/C=C2/Sc3ccccc3NC2=O)cc1	2.5	13.4	-3.0	100.0	101.0	-4.5	.	.
OC(COc1cccc2ccccc12)CN1CCN(c2cccc(Cl)c2)CC1 (stereo not given)	7.7	27.1	6.0	99.0	100.0	-13.6	.	.
CN1CCN(CCCNC(=O)c2ccc(/C=C3\Oc4ccccc4N(Cc4ccccc4F)C3=O)cc2)CC1	45.4*	-91.5	29.0*	159.0*	104.0	-1.1	-4.1	51.6*
Cc1cccc(/C=C2/Sc3ccc(C(=O)NCCN4CCCC4)cc3NC2=O)c1	59.5*	17.9	46.0*	183.0*	105.0	8.2	2.9	94.0*
Cc1ccc(CS(=O)(=O)c2ncc(Cl)c(C(=O)Nc3nnc(C(C)C)s3)n2)cc1	50.2*	2.5	-1.0	94.0	95.0	6.6	0.6	63.2*
SMILES	UBC13 polyUb	PREPL inhibitor	MEKK2mut PB1 HTS	MEKK2wt PB1 HTS	MEKK3 PB1 HTS	ATG4B inh	Casp3 counter	UBC13 conf
O=C1c2cccc3c(O)ccc(c23)C(=O)N1Cc1ccccc1	-89.2	19.7	6.0	101.0	98.0	-72.5	.	.
COc1cccc(NC(=O)CSc2nc3ccccc3c(=O)n2CCCC(=O)NCCCN2CCOCC2)c1	61.0*	-7.7	5.0	108.0	102.0	-7.3	-2.8	78.6*
CCSc1nc(N2CCCCC2)c2c(c1C#N)CCCC2	47.1*	-7.5	-1.0	103.0	104.0	2.1	1.7	45.6*
COCCNC(=S)N=Nc1c(O)[nH]c2c(C)cc(C)cc12	87.2*	10.1	-2.0	100.0	100.0	-4.8	-1.6	101.6*
COc1ccccc1CNC(=O)c1ccc2c(=O)n(CCCN3CCCC3=O)c(=S)[nH]c2c1	45.5*	-11.2	-10.0	91.0	93.0	8.0	2.9	43.2
CCc1ccc(C(C)NC(=O)c2ccc3c(c2)OCO3)cc1 (stereo not given)	1.2	-6.9	6.0	107.0	103.0	-5.4	.	.
CC1CCCC(C)N1CCCNC(=O)C1CCCN(c2ncnc3c2nc2n3CCCCC2)C1 (stereo not given)	55.5*	27.6	-11.0	98.0	94.0	6.1	2.2	87.5*
Cc1c(NC(=O)CCCN2C(=O)c3cccc4cccc(c34)C2=O)c(=O)n(-c2ccccc2)n1C	80.9*	10.6	5.0	106.0	106.0	4.3	3.3	94.4*
Cc1cccc(NC(=O)C2CCCN(S(=O)(=O)c3cccs3)C2)c1C (stereo not given)	-2.9	10.6	-1.0	104.0	103.0	-7.9	.	.
N#Cc1ccc(OCC(=O)NCC2COc3ccccc3O2)cc1 (stereo not given)	6.7	-5.1	.	.	.	-8.4	.	.
CCC(C)(C)NC(=O)CCn1c(-c2ccccc2)cc(C(C)=O)c1C	-2.1	3.9	-1.0	108.0	106.0	3.0	.	.
CCOc1ccccc1Nc1nc(-c2sc(NC(=O)c3cccc(Cl)c3)nc2C)cs1	0.2	5.7	6.0	114.0	105.0	-6.8	.	.
COc1ccc(C(=O)Nn2c(SCC(=O)N3CCC(C)CC3)nc3ccccc3c2=O)cc1	79.5*	3.3	4.0	96.0	106.0	9.8	84.8*	84.5*
Cc1c(NC(=O)c2c(F)c(F)c(F)c(F)c2F)c(=O)n(-c2ccccc2)n1C	-11.5	12.0	2.0	100.0	104.0	-9.7	.	.
